Data published in PubChem BioAssay (NCI).
Values joined by “and” are separate entries in the source; they are usually repeats but may differ in a detail not shown here. Equal values may be shown once. Compounds without any hit were thinned out: in the full panel of roughly 83,000, 20% have a hit.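 Each cell line was grown in a 96-well plate and treated with one concentration of compound for 48 hours. Values below 10 were considered active.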 Active and inactive are the calls of the source.

Assays:
Test in all cases: NCI-60 one-dose screen, 48 h (100 = growth as untreated, 0 = no growth, -100 = all killed)
Settings in all cases: 10 µM unless noted
HCT-15 colon = test system: HCT-15 colon
HT29 colon = test system: HT29 colon
SNB-75 CNS = test system: SNB-75 CNS
SNB-19 CNS = test system: SNB-19 CNS
U251 CNS = test system: U251 CNS
PC-3 prostate = test system: PC-3 prostate
SK-MEL-5 melanoma = test system: SK-MEL-5 melanoma
UACC-62 melanoma = test system: UACC-62 melanoma
LOX IMVI melanoma = test system: LOX IMVI melanoma
SK-MEL-2 melanoma = test system: SK-MEL-2 melanoma
EKVX NSCLC = test system: EKVX NSCLC
SN12C renal = test system: SN12C renal
UO-31 renal = test system: UO-31 renal
TK-10 renal = test system: TK-10 renal
ACHN renal = test system: ACHN renal
CAKI-1 renal = test system: CAKI-1 renal
A498 renal = test system: A498 renal
CCRF-CEM leukemia = test system: CCRF-CEM leukemia
MOLT-4 leukemia = test system: MOLT-4 leukemia
SK-MEL-28 melanoma = test system: SK-MEL-28 melanoma

SMILES	growth (HCT-15 colon)	growth (HT29 colon)	growth (SNB-75 CNS)	growth (SNB-19 CNS)	growth (U251 CNS)	growth (PC-3 prostate)	growth (SK-MEL-5 melanoma)	growth (UACC-62 melanoma)	growth (LOX IMVI melanoma)	growth (SK-MEL-2 melanoma)	growth (EKVX NSCLC)	growth (SN12C renal)	growth (UO-31 renal)	growth (TK-10 renal)	growth (ACHN renal)	growth (CAKI-1 renal)	growth (A498 renal)	growth (CCRF-CEM leukemia)	growth (MOLT-4 leukemia)	growth (SK-MEL-28 melanoma)
O=C1CCc2c(sc3[nH]c(=S)n(Cc4ccc(Cl)cc4)c(=O)c23)C1	-13.5% (active)	14.5% (inactive)	3.19% (active)	19.8% (inactive)	5.03% (active)	3.57% (active)	-81.1% (active)	0.777% (active)	2.41% (active)	-20.9% (active)	-2.48% (active)	5.94% (active)	-6.54% (active)	15.3% (inactive)	6.08% (active)	3.79% (active)	-2.71% (active)	-9.46% (active)	18% (inactive)	–
N#Cc1c(-c2cccc(F)c2)cc(-c2cccnc2)[nH]c1=O	104% (inactive)	104% (inactive)	97.1% (inactive)	99.9% (inactive)	101% (inactive)	101% (inactive)	104% (inactive)	97.5% (inactive)	98.8% (inactive)	110% (inactive)	106% (inactive)	96.4% (inactive)	90.2% (inactive)	106% (inactive)	–	95.9% (inactive)	116% (inactive)	104% (inactive)	99.7% (inactive)	104% (inactive)
CC1=CC(C)(C)NC(=S)N1c1ccc(Cl)cc1	96.9% (inactive) and 88.8% (inactive)	103% (inactive)	91.3% (inactive) and 108% (inactive)	96.7% (inactive) and 96.9% (inactive)	98.7% (inactive) and 102% (inactive)	94% (inactive) and 85.1% (inactive)	100% (inactive) and 103% (inactive)	94.6% (inactive) and 84.9% (inactive)	95.2% (inactive) and 97.7% (inactive)	101% (inactive) and 94.3% (inactive)	91.5% (inactive) and 106% (inactive)	95.6% (inactive) and 99% (inactive)	82.2% (inactive)	99.7% (inactive) and 98.7% (inactive)	94.7% (inactive) and 99.9% (inactive)	91.6% (inactive) and 97.8% (inactive)	104% (inactive)	105% (inactive) and 89.1% (inactive)	95% (inactive) and 96.8% (inactive)	–
COc1cc(Cl)cc(-c2nn(C(=O)NS(=O)(=O)c3ccc(Cl)cc3)cc2-c2ccncc2)c1	98.4% (inactive)	30.8% (inactive)	-8.56% (active)	97.2% (inactive)	70.6% (inactive)	88.9% (inactive)	95.2% (inactive)	73.3% (inactive)	45.5% (inactive)	95% (inactive)	59.5% (inactive)	92.5% (inactive)	63% (inactive)	85.8% (inactive)	–	91% (inactive)	70.2% (inactive)	88% (inactive)	76.2% (inactive)	95.8% (inactive)
CCOC(=O)c1nc2c3ccccc3cnn2c1C(=O)c1ccc(OC)cc1	96.4% (inactive)	98.4% (inactive)	88.6% (inactive)	90.7% (inactive)	89.9% (inactive)	90.9% (inactive)	97.1% (inactive)	95.5% (inactive)	94% (inactive)	107% (inactive)	89.7% (inactive)	98.5% (inactive)	79.4% (inactive)	140% (inactive)	–	86.9% (inactive)	79.9% (inactive)	91.2% (inactive)	88.7% (inactive)	120% (inactive)
CC1(C)C(N)=Nc2cc(OCCCCN3Cc4ccccc4C3)c(OCC3CC3)cc21	36.2% (inactive)	27.6% (inactive)	78.9% (inactive)	81.9% (inactive)	56.3% (inactive)	98.5% (inactive)	57.7% (inactive)	82.7% (inactive)	26.4% (inactive)	110% (inactive)	78.6% (inactive)	81.9% (inactive)	60.5% (inactive)	86.9% (inactive)	87.8% (inactive)	56.3% (inactive)	109% (inactive)	99.4% (inactive)	101% (inactive)	–
NS(=O)(=O)c1ccc(C(=O)N=Nc2c(O)[nH]c3c(F)cccc23)cc1	105% (inactive)	99.6% (inactive)	97.7% (inactive)	97.4% (inactive)	98.6% (inactive)	94.9% (inactive)	101% (inactive)	99.6% (inactive)	98% (inactive)	104% (inactive)	102% (inactive)	97.1% (inactive)	76.4% (inactive)	107% (inactive)	97.3% (inactive)	93.2% (inactive)	104% (inactive)	102% (inactive)	124% (inactive)	–
Cc1ccc2[nH]c(=S)[nH]c(=O)c2c1	106% (inactive)	102% (inactive)	80.5% (inactive)	101% (inactive)	95% (inactive)	102% (inactive)	100% (inactive)	103% (inactive)	95.5% (inactive)	111% (inactive)	104% (inactive)	99.9% (inactive)	92.4% (inactive)	85.4% (inactive)	–	89.7% (inactive)	94.8% (inactive)	98.8% (inactive)	93.3% (inactive)	111% (inactive)
Cc1ccc(NC(=O)c2ccc(CN3CCN(C)CC3)cc2)cc1Nc1nccc(-c2cccnc2)n1	88.5% (inactive) and 48.2% (inactive)	52.9% (inactive) and 24.1% (inactive)	99.4% (inactive) and 82.5% (inactive)	112% (inactive) and 95% (inactive)	89.4% (inactive) and 65.7% (inactive)	89.4% (inactive) and 72% (inactive)	77.7% (inactive) and 63.2% (inactive)	92.3% (inactive) and 87.9% (inactive)	88.4% (inactive) and 77.1% (inactive)	–	84.3% (inactive) and 90.9% (inactive)	94% (inactive) and 83.7% (inactive)	92.4% (inactive) and 77.6% (inactive)	110% (inactive) and 74.9% (inactive)	101% (inactive) and 82.7% (inactive)	100% (inactive) and 102% (inactive)	86.3% (inactive) and 82.5% (inactive)	93.4% (inactive) and 49.7% (inactive)	82% (inactive) and 45.1% (inactive)	109% (inactive) and 77.8% (inactive)
O=C1/C(=C/c2ccccc2[N+](=O)[O-])Cc2ccccc21	-56.9% (active) and 5.02% (active)	-44% (active) and -37.1% (active)	40.8% (inactive) and 43.5% (inactive)	93.7% (inactive) and 74.1% (inactive)	24.9% (inactive) and 32.7% (inactive)	27.2% (inactive) and 30.4% (inactive)	47.2% (inactive) and 69.5% (inactive)	29.5% (inactive) and 25.5% (inactive)	-61.1% (active) and 5.09% (active)	68.4% (inactive) and 80.5% (inactive)	–	20.3% (inactive) and 48.5% (inactive)	-66.2% (active) and 25.9% (inactive)	-15.6% (active) and 21.2% (inactive)	-23.9% (active) and -43.3% (active)	-10.6% (active) and -9.61% (active)	-18.3% (active) and 14.1% (inactive)	-0.132% (active) and 4.53% (active)	-1.54% (active) and 13.5% (inactive)	45.9% (inactive) and 4.22% (active)
Nc1nc2c(s1)CCc1cn(S(=O)(=O)c3ccccc3)cc1-2	98.3% (inactive) and 99.3% (inactive)	106% (inactive)	80.5% (inactive) and 89.9% (inactive)	94.6% (inactive) and 97% (inactive)	80.3% (inactive) and 97.7% (inactive)	75.6% (inactive) and 84.4% (inactive)	90.1% (inactive) and 95% (inactive)	79.4% (inactive) and 96.3% (inactive)	84.1% (inactive) and 104% (inactive)	106% (inactive) and 99.1% (inactive)	95.8% (inactive)	86.6% (inactive) and 93.5% (inactive)	54.5% (inactive) and 84.5% (inactive)	108% (inactive) and 115% (inactive)	–	85.8% (inactive) and 101% (inactive)	80% (inactive) and 73.5% (inactive)	79.9% (inactive) and 79.3% (inactive)	84.3% (inactive) and 91.6% (inactive)	113% (inactive) and 104% (inactive)
CC(C)=CCc1cc(O)c(O)c2oc3cc(O)cc(O)c3c(=O)c12	22.3% (inactive)	91.7% (inactive)	60.2% (inactive)	52.6% (inactive)	41% (inactive)	68.8% (inactive)	56.1% (inactive)	54% (inactive)	32.6% (inactive)	97.3% (inactive)	78.2% (inactive)	58.4% (inactive)	45.9% (inactive)	46.7% (inactive)	–	36.7% (inactive)	101% (inactive)	29.5% (inactive)	31.9% (inactive)	84.4% (inactive)
COc1cc(C(=O)c2ccccc2C(=O)O)c(OC)c2c1CCCC2	93.4% (inactive) and 104% (inactive)	105% (inactive) and 98.2% (inactive)	94.1% (inactive) and 87.4% (inactive)	94.6% (inactive) and 102% (inactive)	97% (inactive) and 100% (inactive)	93.3% (inactive) and 103% (inactive)	96.6% (inactive) and 97.5% (inactive)	96.1% (inactive) and 101% (inactive)	94.3% (inactive) and 94.1% (inactive)	115% (inactive)	87.7% (inactive)	96.4% (inactive) and 98.3% (inactive)	81.9% (inactive) and 84.1% (inactive)	67.5% (inactive) and 107% (inactive)	102% (inactive) and 103% (inactive)	98.2% (inactive) and 98.9% (inactive)	52.8% (inactive) and 110% (inactive)	113% (inactive) and 90.4% (inactive)	86.3% (inactive) and 95.7% (inactive)	–
NS(=O)(=O)OCC1OC(n2cnc3cncnc32)C(O)C1O (stereo unspecified)	22% [0.1 µM] (inactive) and 8.65% [0.1 µM] (active)	13.7% [0.1 µM] (inactive) and 14.3% [0.1 µM] (inactive)	32.3% [0.1 µM] (inactive) and 40.4% [0.1 µM] (inactive)	-4.22% [0.1 µM] (active) and 0.183% [0.1 µM] (active)	-11.8% [0.1 µM] (active)	21% [0.1 µM] (inactive) and 17.8% [0.1 µM] (inactive)	49.4% [0.1 µM] (inactive)	44.2% [0.1 µM] (inactive) and 42.4% [0.1 µM] (inactive)	5.02% [0.1 µM] (active) and 5.99% [0.1 µM] (active)	30.5% [0.1 µM] (inactive) and 21.3% [0.1 µM] (inactive)	69.5% [0.1 µM] (inactive)	-10.2% [0.1 µM] (active) and -29.3% [0.1 µM] (active)	-2.13% [0.1 µM] (active) and 19.4% [0.1 µM] (inactive)	18.5% [0.1 µM] (inactive) and 13% [0.1 µM] (inactive)	13.3% [0.1 µM] (inactive) and 14.6% [0.1 µM] (inactive)	-34.9% [0.1 µM] (active) and 8.16% [0.1 µM] (active)	-5.51% [0.1 µM] (active) and -5.14% [0.1 µM] (active)	11.4% [0.1 µM] (inactive) and -1.11% [0.1 µM] (active)	0.572% [0.1 µM] (active) and -5.43% [0.1 µM] (active)	–
